Assay outcomes as filed in PubChem.
A selection: hits, their analogues and other compounds. The true share with any hit is near 3.2%.
TMEM16A inh – mouse TMEM16A channel inhibition, primary screen; 1.2% of 310,000 active; AID 588511; Q8BHY3; HEK293 TMEM16A/YFP iodide influx fluorescence, ionomycin; normalized B-score (activity score, 25-100; higher = stronger inhibition) at 10 µM;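 active = ratio plate-corrected score three or more library SD toward inhibition, starting fluorescence score within five deviations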;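 note: score derived from kinetic fluorescence span divided by baseline fluorescence per well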
TMEM16A act – mouse TMEM16A channel activation, primary screen. HEK293 TMEM16A/YFP-H148Q/I152L, iodide quench fluorescence; stronger effect = lower value. 0.3% of 340,000 active. B-score at 10 µM. Q8BHY3. AID 623877;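 active = fluorescence-ratio B-score plate-corrected deviation score at least 3 library SD below zero, with starting fluorescence score within 5 deviations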;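 note: channel opened by trigger with iodide after compound preincubation; score built on the fluorescence ratio of max minus min over baseline; more negative score means more quench and so TMEM16A activation or potentiation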
Kir21 inh – inhibitors of mouse Kir2.1 inward-rectifier potassium channel; P35561; HEK293-Kir2.1, FluxOR thallium flux fluorescence; stronger effect = lower value; B-score at 10 µM; 0.85% of 310,000 active;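 active = fluorescence ratio B-score at or below minus 3 SD of library scores, with starting-brightness B-score within 2 SD, cut at about -4.2 in these data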;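 note: channel flux triggered by added potassium and thallium sulfate stimulus; B-score of peak minus minimum fluorescence over baseline after thallium stimulus; more negative B-score means stronger Kir2.1 block with less thallium influx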
Target sequence (P35561 whole entry, looked up): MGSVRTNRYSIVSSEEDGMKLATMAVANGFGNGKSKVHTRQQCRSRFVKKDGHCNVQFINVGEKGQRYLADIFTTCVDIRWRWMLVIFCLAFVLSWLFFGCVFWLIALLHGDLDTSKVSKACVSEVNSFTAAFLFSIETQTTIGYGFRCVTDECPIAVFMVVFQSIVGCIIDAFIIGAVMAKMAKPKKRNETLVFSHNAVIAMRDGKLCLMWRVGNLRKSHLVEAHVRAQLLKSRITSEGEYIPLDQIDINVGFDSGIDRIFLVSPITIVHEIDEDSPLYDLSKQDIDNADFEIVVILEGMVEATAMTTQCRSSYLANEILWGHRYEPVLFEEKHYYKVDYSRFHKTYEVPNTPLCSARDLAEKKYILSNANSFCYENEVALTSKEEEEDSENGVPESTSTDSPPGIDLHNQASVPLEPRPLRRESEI
CHT allo act – allosteric activators of human choline transporter CHT; Q9GZV3; CHT-expressing cells, membrane potential dye, choline EC20; stronger effect = higher value; LV-AA mutant CHT in HEK293 cells; B-score at 10 µM; 0.49% of 310,000 active;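 active = initial fluorescence not abnormally high and integrated response B-score, plate-corrected, over 3 SD above library mean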
CHT inh – inhibitors of human choline transporter CHT; CHT-expressing cells, membrane potential dye, choline response; stronger effect = lower value; B-score at 10 µM; 0.86% of 310,000 active; AID 488975;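 active = B-score over 3 SD under the library average, and starting fluorescence ratio not unusually high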;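 note: choline stimulus applied at its EC90 after an EC20 pre-addition; B-score computed on integrated fluorescence ratio after choline addition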
Rce1 inh – blocks yeast Ras-converting enzyme | AID 2563 | 0.27% of 290,000 active | Q03530 | yeast membranes, quenched prenylated peptide cleavage fluorescence | calls only;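 active = fall in fluorescence gain of 50% or more versus controls, with final raw signal at or below 3038400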;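 note: plate controls were neutral control wells for no effect and wells lacking membranes for full effect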
TMEM16A reconf – reconfirmed blocker of mouse TMEM16A calcium-activated chloride channel; inhibition, % at 10 µM; shares compounds with TMEM16A inh; HEK293 TMEM16A/YFP-H148Q, iodide quench fluorescence; ionomycin added to raise cell calcium; 39% of 2,300 active;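 active = mean duplicate percent inhibition, scaled so buffer wells are 0 and the reference blocker 100, over three buffer SD above buffer mean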
HEK293 Ca mobil – calcium mobilization counter-screen hit for TMEM16A inhibitor series; TMEM16A/YFP HEK293, Fluo4 calcium mobilization; shares compounds with TMEM16A inh; calcium response (% of ionomycin), % at 10 µM; 2% of 2,300 active; AID 652231;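 active = duplicate-averaged calcium signal over 20% of the ionomycin maximum, relative to buffer baseline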;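 note: each well's signal is peak minus trough fluorescence divided by its pre-addition baseline; 0% = buffer wells and 100% = ionomycin wells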
YFP-HEK293 quench – counter-screen for TMEM16A inhibitors: effect in parental YFP-HEK293 cells; shares compounds with TMEM16A inh; iodide YFP quench, ionomycin; YFP ratio F(max-min)/F0 at 10 µM; 2,300 tested, under 10 active;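 active = yellow fluorescent protein signal ratio exceeding the buffer control mean by over 5 SD of those controls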;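 note: ratio is mean of duplicate wells from kinetic YFP trace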
ClC-1 inh – rat ClC-1 inhibition, TMEM16A specificity screen. shares compounds with TMEM16A inh. CHO ClC-1-YFP, iodide influx fluorescence quench; iodide control reads 0, buffer control 100. ratio percent, % at 10 µM. 2,300 tested, under 10 active;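 active = duplicate-mean ratio percent above the mean of iodide-only control wells, which defines zero, plus 5 of their SD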;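 note: higher percent means stronger block of ClC-1 iodide influx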
Starred values were filed as active, the others as inactive; i = inactive; . = no result given.

SMILES	TMEM16A inh	TMEM16A act	Kir21 inh	CHT allo act	CHT inh	Rce1 inh	TMEM16A reconf	HEK293 Ca mobil	YFP-HEK293 quench	ClC-1 inh
O=S(=O)(Nc1ccc(Br)cn1)c1ccc(Cl)s1	i	i	-1.4	i	i	i	.	.	.	.
CC(=O)N(Cc1ccccc1)c1ncc2c(n1)c(=O)c(C#N)c1ccccn12	25*	i	-0.01	i	i	i	i	i	-0.91	-8
Cc1[nH]n(-c2ccccc2)c(=O)c1C(c1ccc(O)c([N+](=O)[O-])c1)c1c(C)[nH]n(-c2ccccc2)c1=O	100*	i	-1	i	-6.1*	i	34%*	i	-0.92	-12
O=C(O)c1c(NC(=O)c2cccc3ccccc23)sc2c1CCC2	100*	i	0.68	i	i	i	24%*	i	-1	-14
Cc1cccc2sc(NC(=O)CN(C)S(=O)(=O)c3ccc(Br)s3)nc12	100*	i	0.95	i	i	i	i	i	-1	-6
COc1ccc(-c2c(C)oc3c(CN4CCOCC4)c(O)ccc3c2=O)cc1	i	i	0.95	i	i	i	.	.	.	.
NC/C(=N\O)c1ccc(Cl)cc1Cl	i	i	0.36	i	i	i	.	.	.	.
CCCN(CCC)S(=O)(=O)c1ccc(C(=O)N2CCCc3ccccc32)cc1	100*	i	1.2	i	i	i	i	i	-1	-12
COC(=O)c1cc(C(=O)OCC(=O)N(C)c2ccccc2)cc([N+](=O)[O-])c1	i	i	1.6	i	i	i	.	.	.	.
COc1ccccc1Nc1nc(-c2cccc([N+](=O)[O-])c2)cs1	i	i	1.9	i	i	i	.	.	.	.
COc1ccccc1S(=O)(=O)Cc1ccc(C(=O)N2CCN(c3ccc(C)cc3)C(C)C2)o1 (configuration not stated)	i	i	-2.2	i	i	i	.	.	.	.
O=S(=O)(c1ccc2c(c1)OCCO2)N1CCC(O)(c2ccc(Cl)cc2)CC1	100*	i	-0.45	i	i	i	i	i	-1.1	0
Cc1cccc(OCCCSc2nc3ccc(C)cc3[nH]2)c1	100*	i	-1.2	i	i	i	33%*	i	-1	-14
Cc1nn(S(=O)(=O)c2cccs2)c(C)c1Sc1ccc([N+](=O)[O-])cc1	100*	i	0.61	i	i	i	44%*	i	-0.99	-20
COc1ccc(OC)c(S(=O)(=O)n2ccnc2C(C)C)c1	i	i	-0.07	i	i	i	.	.	.	.
COc1ccc(NC(=O)Cn2c(C)cc(=O)c3cccc(OC)c32)cc1	i	i	1.8	i	i	i	.	.	.	.
O=C(NNS(=O)(=O)c1ccc(F)cc1)c1cc2ccccc2cc1O	100*	i	-0.11	i	i	i	24%*	i	-0.74	-12
CN(C)C1(CNC(=O)C2CCN(S(=O)(=O)c3ccccc3C(F)(F)F)CC2)CCCCC1	i	i	-0.32	i	i	i	.	.	.	.
CCN(CC)c1ccc(-c2nn3c(-c4ccccc4OC)nnc3s2)cc1	100*	i	0.25	i	i	i	i	i	-1.1	-2
O=C(NCc1ccc2c(c1)OCO2)c1cccc([N+](=O)[O-])c1	i	i	0.05	i	i	i	.	.	.	.
N#Cc1ccccc1S(=O)(=O)N1CCN(C(=O)C2CCC2)CC1	i	i	1.2	i	i	i	.	.	.	.
CC1CCCCC12NC(=O)N(CC(=O)N1CCN(S(=O)(=O)/C=C/c3ccccc3)CC1)C2=O (configuration not stated)	.	i	.	.	.	.	.	.	.	.
Cc1ccc(NC(=O)CSCC(=O)Nc2cc(C(F)(F)F)ccc2N2CCOCC2)cc1	i	i	-1.2	i	i	i	.	.	.	.
O=C(Cc1ccccc1)Nc1cc(C(=O)c2ccccc2)ccc1N1CCOCC1	100*	i	0.17	i	i	i	i	i	-1.3	-8
CC1(C)c2cc(O)ccc2OC1N1CCOCC1 (configuration not stated)	25*	i	-0.4	i	i	i	i	i	-1	-13
SMILES	TMEM16A inh	TMEM16A act	Kir21 inh	CHT allo act	CHT inh	Rce1 inh	TMEM16A reconf	HEK293 Ca mobil	YFP-HEK293 quench	ClC-1 inh
Cc1ccc(SCc2nc3ccccc3[nH]2)cc1	i	i	0	i	i	i	.	.	.	.
COc1ccc(C(=O)O/N=C(\N)Cc2ccc([N+](=O)[O-])cc2)c(OC)c1	i	i	-1.2	i	i	i	.	.	.	.
CCOC(=O)C1CCN(C(=O)COC(=O)CSc2ccccc2C)CC1	.	i	.	.	.	.	.	.	.	.
CCCn1c(=O)cc(N)n(-c2ccc(OC(F)(F)F)cc2)c1=O	i	i	-0.01	i	i	i	.	.	.	.
CCCNC(=O)c1cn(CC)c2cc(N3CCN(C)CC3)c(F)cc2c1=O	i	i	0.62	i	i	i	.	.	.	.
Cc1c(NC(=O)COC(=O)CSc2ccc(C(N)=O)cc2[N+](=O)[O-])c(=O)n(-c2ccccc2)n1C	i	i	-0.01	i	i	i	.	.	.	.
CCN(CC)CCn1c2c(c(SCC(=O)Nc3ccc(F)c(F)c3)nc1=O)CCC2	i	i	-0.55	i	i	i	.	.	.	.
Oc1ccc(NCc2cccc(OCc3ccccc3)c2)cc1	25*	i	-0.08	i	i	i	i	26%*	-1	-1
CC(C)CCN(C(=S)Nc1cccc(C(F)(F)F)c1)C(C)c1ccccn1 (configuration not stated)	25*	i	-2.1	i	i	i	i	i	-0.91	-2
COc1ccccc1NC(=O)/C(C#N)=C/c1cccnc1	i	i	0.01	i	i	i	.	.	.	.
CC(C)(CNC(=O)c1ccc(S(=O)(=O)Nc2ccc(Cl)cc2)cc1)N1CCOCC1	.	i	.	.	.	.	.	.	.	.
O=C(CSc1nc2ncc(Br)cc2[nH]1)Nc1ccccc1-c1ccccc1	100*	i	-0.36	i	i	i	i	i	-0.96	-4
